Measurements taken from PubChem BioAssay AID1159580 (chemical genetic matrix, 2015).
Several values for one entry are separate records, joined by “and”; a condition that tells them apart may be missing. Identical values can stand only once. Out of some 5,500 compounds screened, about 2,000 (36%) were called active. Another 18% or so got no clear call; they are omitted. No stated cut-off is given here; in the data, active means normalized growth mostly below about 0.91 (no sharp cut-off); inconclusive means no clear call, values can overlap the other calls; inactive means mostly above about 0.92. This is one part of the list.

Test: chemical genetic growth profiling, strain panel (AID 1159580);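 further: tested at 20 µM; growth read once vehicle control cultures reached saturation at 30 °C; 1 = growth at the plate median or of vehicle wells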
Conditions: S. cerevisiae deletion strains, growth OD

Measured: normalized growth

CC(C)[N+](C)(CCOC(=O)C1c2ccccc2Oc2ccccc21)C(C)C
inactive: locus YAL013W, strain DEP1, stronger effect = lower value 1.01 | locus YAL021C, strain ccr4, stronger effect = lower value 1.01 | locus YAL026C, strain drs2, stronger effect = lower value 1.03 | locus YAL030W, strain snc1, stronger effect = lower value 1.02 | locus YAL040C, strain CLN3, stronger effect = lower value 1.01 | locus YBL061C, strain skt5, stronger effect = lower value 0.989 | locus YBR009C, strain hhf1, stronger effect = lower value 0.997 | locus YBR021W, strain FUR4, stronger effect = lower value 1.02 | locus YBR023C, strain chs3, stronger effect = lower value 1.02 | locus YBR171W, strain sec66, stronger effect = lower value 1.01 | locus YBR229C, strain ROT2, stronger effect = lower value 0.997 | locus YBR231C, strain swc5, stronger effect = lower value 1.01 | locus YBR279W, strain paf1, stronger effect = lower value 0.99 | locus YCL011C, strain gbp2, stronger effect = lower value 1.01 | locus YCL016C, strain dcc1, stronger effect = lower value 1.01 | locus YCL029C, strain bik1, stronger effect = lower value 1.01 | locus YCL061C, strain MRC1 (second series), stronger effect = lower value 1.01 | locus YCL069W, strain vba3, stronger effect = lower value 0.993 | locus YCR088W, strain abp1, stronger effect = lower value 1.01 | locus YDL005C, strain med2, stronger effect = lower value 1.02 | locus YDL035C, strain GPR1, stronger effect = lower value 1.01 | locus YDL040C, strain nat1, stronger effect = lower value 0.996 | locus YDL074C, strain BRE1, stronger effect = lower value 1.02 | locus YDL101C, strain DUN1, stronger effect = lower value 1 | locus YDL134C, strain PPH21, stronger effect = lower value 1 | locus YDL185W, strain tfp1, stronger effect = lower value 1 | locus YDL192W, strain arf1, stronger effect = lower value 1.01 | locus YDR001C, strain nth1, stronger effect = lower value 0.996 | locus YDR069C, strain doa4, stronger effect = lower value 1 | locus YDR101C, strain arx1, stronger effect = lower value 0.997 | locus YDR137W, strain rgp1, stronger effect = lower value 1.01 | locus YDR150W, strain NUM1, stronger effect = lower value 1.01 and 1 | locus YDR159W, strain sac3, stronger effect = lower value 0.987 | locus YDR162C, strain NBP2, stronger effect = lower value 1.02 | locus YDR195W, strain ref2 0.976 | locus YDR297W, strain sur2, stronger effect = lower value 0.999 | locus YDR318W, strain mcm21, stronger effect = lower value 1.01 | locus YDR334W, strain swr1, stronger effect = lower value 1 | locus YDR335W, strain msn5, stronger effect = lower value 1.01 | locus YDR363W, strain ESC2, stronger effect = lower value 1.05 | locus YDR388W, stronger effect = lower value 1.01 | locus YDR392W, strain spt3, stronger effect = lower value 0.98 | locus YDR502C, strain sam2, stronger effect = lower value 1 | locus YEL003W, strain gim4, stronger effect = lower value 1 | locus YEL037C, strain rad23, stronger effect = lower value 0.995 | locus YEL061C, strain CIN8 (second series), stronger effect = lower value 0.995 | locus YEL061C, strain CIN8, stronger effect = lower value 1.01 | locus YER002W, strain NOP16, stronger effect = lower value 1.02 | locus YER015W, strain faa2, stronger effect = lower value 1.01 | locus YER016W, strain bim1, stronger effect = lower value 1.01 | locus YER110C, stronger effect = lower value 1 | locus YER111C, strain swi4, stronger effect = lower value 0.993 | locus YER155C, strain BEM2 (second series), stronger effect = lower value 0.955 | locus YER155C, strain BEM2, stronger effect = lower value 1.01 | locus YER167W, strain BCK2, stronger effect = lower value 1.01 | locus YFR010W, strain ubp6, stronger effect = lower value 0.994 | locus YGL078C, strain dbp3, stronger effect = lower value 1.01 | locus YGL086W, strain mad1, stronger effect = lower value 0.998 | locus YGL167C, strain pmr1, stronger effect = lower value 0.997 | locus YGL173C, strain kem1, stronger effect = lower value 1 | locus YGL227W, strain vid30, stronger effect = lower value 1.02 | locus YGL240W, strain doc1, stronger effect = lower value 0.983 | locus YGL248W, strain PDE1, stronger effect = lower value 0.997 | locus YGL253W, strain hxk2, stronger effect = lower value 1.02 | locus YGR078C, strain PAC10, stronger effect = lower value 1 and 1.01 | locus YGR135W, strain pre9, stronger effect = lower value 1.01 | locus YGR229C, strain SMI1, stronger effect = lower value 1.02 | locus YGR252W, strain gcn5, stronger effect = lower value 0.956 | locus YHR013C, strain ard1, stronger effect = lower value 1.04 | locus YHR027C, strain rpn1, stronger effect = lower value 1.01 | locus YHR030C, strain SLT2, stronger effect = lower value 1 and 1.05 | locus YHR079C, strain IRE1 (second series), stronger effect = lower value 1.01 | locus YHR079C, strain IRE1, stronger effect = lower value 1.05 | locus YHR094C, strain hxt1, stronger effect = lower value 1 | locus YHR129C, strain ARP1, stronger effect = lower value 1 | locus YHR142W, strain chs7, stronger effect = lower value 0.994 | locus YHR200W, strain rpn10, stronger effect = lower value 1.01 | locus YIL066C, strain RNR3, stronger effect = lower value 1.01 | locus YIL073C, strain SPO22, stronger effect = lower value 1.03 | locus YIL125W, strain kgd1, stronger effect = lower value 1.01 | locus YIR030C, strain dcg1, stronger effect = lower value 1.01 | locus YJL092W, strain hpr5, stronger effect = lower value 1 | locus YJL095W, strain BCK1 (second series), stronger effect = lower value 1.01 | locus YJL095W, strain BCK1, stronger effect = lower value 0.996 and 1.01 | locus YJL115W, strain asf1, stronger effect = lower value 1 | locus YJL129C, strain trk1, stronger effect = lower value 1.01 | locus YJL134W, strain LCB3, stronger effect = lower value 1.01 | locus YJL154C, strain vps35, stronger effect = lower value 1.01 | locus YJL164C, strain tpk1, stronger effect = lower value 0.995 | locus YJL166W, strain qcr8, stronger effect = lower value 0.98 | locus YJL168C, strain set2, stronger effect = lower value 1 | locus YJL187C, strain SWE1 (second series), stronger effect = lower value 1 | locus YJR043C, strain POL32, stronger effect = lower value 1 | locus YJR066W, strain TOR1, stronger effect = lower value 0.985
